Records with an inconclusive call do not appear. The source made the active and inactive calls. Calls follow the shape of the dose curve; as a rule, active = well fitted cell-killing curve with a large enough effect; inconclusive = small, poorly fitted or top-dose-only effect, or effect the other way; inactive = no such curve, though single readings can be large or run the other way.
experiment: Quantitative High-Throughput drug screen in 47 multiple myeloma cell lines against the NCATS MIPE library collection: XG6_PLB cell viability assay (AID 1919865); conditions: XG6 myeloma viability, CellTiter-Glo ATP luminescence, 48 h; series mostly up to 45.8 µM; viability (% of control): at the top concentration; also: nearly all actives have a fitted effect of over 40% in size
From the text: PI: Beverly A. Mock Ph.D.
Laboratory of Cancer Biology and Genetics,
Center for Cancer Research, National Cancer Institute,
National Institute of Health, Bethesda, Maryland
Drug resistance and disease progression are common in multiple myeloma (MM) patients, underscoring the need for new therapeutic combinations. […] We hypothesized that effective combinations would reduce MYC expression and enhance p16 activity. […] These preclinical data identify potentially useful drug combinations for evaluation in drug-resistant MM and reveal potential mechanisms of combined drug sensitivity.
Described herein is the primary MIPE qHTS used to cherrypick compounds. Validated compounds were then further tested for potential synergistic activiy.
[1] Peat TJ, Gaikwad SM, Dubois W, Gyabaah-Kessie N, Zhang S, Gorjifard S, Phyo Z, Andres M, Hughitt VK, Simpson RM, Miller MA, Girvin AT, Taylor A, Williams D, D'Antonio N, Zhang Y, Rajagopalan A, Flietner E, Wilson K, Zhang X, Shinn P, Klumpp-Thomas C, McKnight C, Itkin Z, Chen L, Kazandijian D, Zhang J, Michalowski AM, Simmons JK, Keats J, Thomas CJ, Mock BA. Drug combinations identified by high-throughput screening promote cell cycle transition and upregulate Smad pathways in myeloma. Cancer Lett. 2023 Aug 1;568:216284. doi: 10.1016/j.canlet.2023.216284. Epub 2023 Jun 24. PMID: 37356470; PMCID: PMC10408729.
SEQUENCE No. (e.g., 1, 2, 3, etc.); […] (e.g., Cells, Incubation, Reagent, etc.); VALUE and DESCRIPTION.
1; Cells; 5 uL; white, solid bottom 1536-well Greiner assay plate.
2; Compounds; 23 nL; Kalypsis pin tool (Wako USA) equipped with a 1536-well pin head to transfer to the assay plates.
3; Incubation; 48 hours; 37C incubation.
4; Reagent;5uL; CellTiter Glo (Promega).
5; Detector; 425V; Luminescence; Viewlux PerkinElmer.
NOTES (numbers refer to Sequence numbers above)
1. The cell-based screening methods employed in this study were like those previously published. Briefly, the corresponding myeloma cell lines were screened in 1,536-well plates with 500 cells, 5-uL per well for inhibition of cell viability (assessed by measuring ATP levels with CellTiterGlo).
2. NCATS MIPE 4.0 library of approved and investigational drugs were added using the Kalypsis pin tool. Wells treated with DMSO only for 100% viability and media only for 0% viability were used as controls.
3. The assay plates were covered and incubated for 48 hours in a 37C, 5% CO2 incubator with controlled humidity.
4. After 48 hours, CellTilter-GloTM luminescent substrate mix (Promega) reagent was added to the assay plate and plates we incubated for 5 min at room temperature.
5. Signal was measured as median relative luminescence units on a ViewLux (PerkinElmer) multiplate reader.
[1] Heske CM, Davis MI, Baumgart JT, Wilson K, Gormally MV, Chen L, Zhang X, Ceribelli M, Duveau DY, Guha R, Ferrer M, Arnaldez FI, Ji J, Tran HL, Zhang Y, Mendoza A, Helman LJ, Thomas CJ. Matrix Screen Identifies Synergistic Combination of PARP Inhibitors and Nicotinamide Phosphoribosyltransferase (NAMPT) Inhibitors in Ewing Sarcoma. Clin Cancer Res. 2017 Dec 1;23(23):7301-7311. doi: 10.1158/1078-0432.CCR-17-1121. Epub 2017 Sep 12. PMID: 28899971; PMCID: PMC6636827.
Potency is read from the fitted curve at half-maximal effect.

| SMILES | Potency | viability (% of control) |
| --- | --- | --- |
| CC[C@H](Nc1ncnc2nc[nH]c12)c1nc2cccc(F)c2c(=O)n1-c1ccccc1 | 13.2 µM (active) | – |
| COc1ccc(-c2oc3cc(OC)ccc3c2C(=O)c2ccc(C#N)cc2)cc1 | 3.32 µM (active) | – |
| CCOc1ccc(Cc2cc([C@@H]3O[C@H](CO)[C@@H](O)[C@H](O)[C@@H]3O)ccc2Cl)cc1 | 3.32 µM (active) | – |
| Cc1cc2c(C(C)C)c(O)c(O)c(C=O)c2c(O)c1-c1c(C)cc2c(C(C)C)c(O)c(O)c(C=O)c2c1O | 7.43 µM (active) | – |
| Cc1cccc(-c2nn(C(=S)Nc3ccccc3)cc2-c2ccnc3ccccc23)n1 | – | 95.2% (inactive) |
| Cc1cn[nH]c1 | 0.296 µM (active) | – |
| Nc1nccc(-c2ccc3noc(-c4ccc(Cl)cc4)c3c2)n1 | 2.64 µM (active) | – |
| C[C@H](NC(=O)Cc1cc(F)cc(F)c1)C(=O)N[C@@H]1C(=O)N(C)c2ccccc2-c2ccccc21 | 4.69 µM (active) | – |
| CC(=O)Oc1ccccc1C(=O)O | 4.69 µM (active) | – |
| COc1ccc(CCN2CCN(CCCc3ccccc3)CC2)cc1OC | 4.69 µM (active) | – |
| Cn1cnc2c(F)c(Nc3ccc(Br)cc3Cl)c(C(=O)NOCCO)cc21 | 0.418 µM (active) | – |
| COc1ccc(-c2ccc3c(N4CCOCC4)nc(N4C[C@@H](C)O[C@@H](C)C4)nc3n2)cc1CO | 0.59 µM (active) | – |
| Cc1c(CCOc2ccc(C(=O)O)cc2)c2cc(Cl)ccc2n1C(c1ccccc1)c1ccccc1 | – | 98.1% (inactive) |
| CCN(CC)CCCC(C)Nc1ccnc2cc(Cl)ccc12 (stereo not given) | 10.5 µM (active) | – |
| OC(CN1CCC(Cc2ccc(F)cc2)CC1)c1ccc(Cl)cc1 (stereo not given) | – | 96.9% (inactive) |
| Cc1cc([C@@H](C)Nc2ccccc2C(=O)O)c2nc(N3CCOCC3)cc(=O)n2c1 | 1.91 µM (active) | – |
| CCn1cc(C(=O)O)c(=O)c2cc(F)c(N3CCNC(C)C3)c(F)c21 (stereo not given) | – | 99.2% (inactive) |
| Cc1cc(Nc2nc(N[C@@H](C)c3ncc(F)cn3)ncc2Cl)n[nH]1 | 2.96 µM (active) | – |
| Nc1ccc(S(=O)(=O)Nc2ccnn2-c2ccccc2)cc1 | – | 108% (inactive) |
| c1ccc([C@H]2CN3CCSC3=N2)cc1 | 23.5 µM (active) | – |

| SMILES | Potency | viability (% of control) |
| --- | --- | --- |
| Clc1cccc(Cl)c1NC1=NCCN1 | – | 94% (inactive) |
| CCN(c1ccccc1)c1cc(NC)[n+](C)c(C)n1 | – | 106% (inactive) |
| CC1(C)CNc2cc(NC(=O)c3cccnc3NCc3ccncc3)ccc21 | 0.372 µM (active) | – |
| C#Cc1cccc(Nc2ncnc3cc(OCCOC)c(OCCOC)cc23)c1 | 0.0833 µM (active) | – |
| c1ccc(-c2nn3c(c2-c2ccnc4cc(OCCN5CCOCC5)ccc24)CCC3)nc1 | – | 100% (inactive) |
| Cc1cc(C=c2sc3nc4ccccc4n3c2=O)c(C)n1-c1ccccc1 | – | 76.2% (inactive) |
| N[C@@H]1CONC1=O | – | 97% (inactive) |
| O=C(O)COCCN1CCN(C(c2ccccc2)c2ccc(Cl)cc2)CC1 (stereo not given) | – | 122% (inactive) |
| Cc1cc(SCc2sc(-c3ccc(C(F)(F)F)cc3)nc2C)ccc1OCC(=O)O | – | 105% (inactive) |
| O=c1ncn2nc(Sc3ccc(F)cc3F)ccc2c1-c1c(Cl)cccc1Cl | 13.2 µM (active) | – |
| O=C(Nc1cccnc1)N1CCC(Cc2cccc(Oc3ccc(C(F)(F)F)cn3)c2)CC1 | 14.8 µM (active) | – |
| CCOC(=O)C1=C[C@]2(CC)CCCN3CCc4c(n1c1ccccc41)[C@@H]32 | 7.43 µM (active) | – |
| O=C(O)CCc1ccc(NCc2cccc(Oc3ccccc3)c2)cc1 | – | 95.7% (inactive) |
| Cc1[nH]c(=O)c(C#N)cc1-c1ccc2nccn2c1 | – | 77.4% (inactive) |
| CC(C)(Sc1ccc(CCN(CCCCC2CCCCC2)C(=O)NC2CCCCC2)cc1)C(=O)O | – | 92.1% (inactive) |
| Cc1csc(NC(=O)c2sc3nc4c(c(C(F)(F)F)c3c2N)CCC4)n1 | – | 82.9% (inactive) |
| C[C@]12CC[C@H](O)CC1=CC[C@@H]1[C@H]2CC[C@]2(C)C(c3cccnc3)=CC[C@H]12 | 3.23 µM (active) | – |
| Cc1ccccc1C(C(=O)NC1CCCC1)N(C(=O)Cn1cnc2ccccc21)c1cccc(F)c1 (stereo not given) | – | 83.3% (inactive) |
| COc1nc(-c2ccc3c(c2)OCO3)n(-c2ccc(NC(=O)CSc3ccccc3)cc2)n1 | – | 109% (inactive) |
| Nc1ncnc2nc(-c3ccc(N4CCOCC4)nc3)cc(-c3cccc(Br)c3)c12 | 10.5 µM (active) | – |

Reference: PubChem BioAssay (NCATS)
